CXXC DNA block – qHTS Fluorescence Polarization Assay for Inhibitors of MLL CXXC domain - DNA interaction. MLL-CXXC / FITC-HOXA9 DNA fluorescence polarization. Potency, µM (series often up to 115 µM), for the others: at the top dose activity change, negative = inhibition, usual class: inhibitors. actives 0.037% (n = 290,000); active means well fitted inhibition curve with a large enough effect in the polarisation, with a control signal flat, not every such curve was filed as active; inconclusive means small, poorly fitted or top-dose-only effect, or effect the other way, or a change in a side signal; inactive means no such curve, though single readings can be large or run the other way; the % refers to the polarisation; further: potency means the concentration at half of the fitted maximal effect
Target sequence (Q03164 whole entry, looked up, the tested form may be a part): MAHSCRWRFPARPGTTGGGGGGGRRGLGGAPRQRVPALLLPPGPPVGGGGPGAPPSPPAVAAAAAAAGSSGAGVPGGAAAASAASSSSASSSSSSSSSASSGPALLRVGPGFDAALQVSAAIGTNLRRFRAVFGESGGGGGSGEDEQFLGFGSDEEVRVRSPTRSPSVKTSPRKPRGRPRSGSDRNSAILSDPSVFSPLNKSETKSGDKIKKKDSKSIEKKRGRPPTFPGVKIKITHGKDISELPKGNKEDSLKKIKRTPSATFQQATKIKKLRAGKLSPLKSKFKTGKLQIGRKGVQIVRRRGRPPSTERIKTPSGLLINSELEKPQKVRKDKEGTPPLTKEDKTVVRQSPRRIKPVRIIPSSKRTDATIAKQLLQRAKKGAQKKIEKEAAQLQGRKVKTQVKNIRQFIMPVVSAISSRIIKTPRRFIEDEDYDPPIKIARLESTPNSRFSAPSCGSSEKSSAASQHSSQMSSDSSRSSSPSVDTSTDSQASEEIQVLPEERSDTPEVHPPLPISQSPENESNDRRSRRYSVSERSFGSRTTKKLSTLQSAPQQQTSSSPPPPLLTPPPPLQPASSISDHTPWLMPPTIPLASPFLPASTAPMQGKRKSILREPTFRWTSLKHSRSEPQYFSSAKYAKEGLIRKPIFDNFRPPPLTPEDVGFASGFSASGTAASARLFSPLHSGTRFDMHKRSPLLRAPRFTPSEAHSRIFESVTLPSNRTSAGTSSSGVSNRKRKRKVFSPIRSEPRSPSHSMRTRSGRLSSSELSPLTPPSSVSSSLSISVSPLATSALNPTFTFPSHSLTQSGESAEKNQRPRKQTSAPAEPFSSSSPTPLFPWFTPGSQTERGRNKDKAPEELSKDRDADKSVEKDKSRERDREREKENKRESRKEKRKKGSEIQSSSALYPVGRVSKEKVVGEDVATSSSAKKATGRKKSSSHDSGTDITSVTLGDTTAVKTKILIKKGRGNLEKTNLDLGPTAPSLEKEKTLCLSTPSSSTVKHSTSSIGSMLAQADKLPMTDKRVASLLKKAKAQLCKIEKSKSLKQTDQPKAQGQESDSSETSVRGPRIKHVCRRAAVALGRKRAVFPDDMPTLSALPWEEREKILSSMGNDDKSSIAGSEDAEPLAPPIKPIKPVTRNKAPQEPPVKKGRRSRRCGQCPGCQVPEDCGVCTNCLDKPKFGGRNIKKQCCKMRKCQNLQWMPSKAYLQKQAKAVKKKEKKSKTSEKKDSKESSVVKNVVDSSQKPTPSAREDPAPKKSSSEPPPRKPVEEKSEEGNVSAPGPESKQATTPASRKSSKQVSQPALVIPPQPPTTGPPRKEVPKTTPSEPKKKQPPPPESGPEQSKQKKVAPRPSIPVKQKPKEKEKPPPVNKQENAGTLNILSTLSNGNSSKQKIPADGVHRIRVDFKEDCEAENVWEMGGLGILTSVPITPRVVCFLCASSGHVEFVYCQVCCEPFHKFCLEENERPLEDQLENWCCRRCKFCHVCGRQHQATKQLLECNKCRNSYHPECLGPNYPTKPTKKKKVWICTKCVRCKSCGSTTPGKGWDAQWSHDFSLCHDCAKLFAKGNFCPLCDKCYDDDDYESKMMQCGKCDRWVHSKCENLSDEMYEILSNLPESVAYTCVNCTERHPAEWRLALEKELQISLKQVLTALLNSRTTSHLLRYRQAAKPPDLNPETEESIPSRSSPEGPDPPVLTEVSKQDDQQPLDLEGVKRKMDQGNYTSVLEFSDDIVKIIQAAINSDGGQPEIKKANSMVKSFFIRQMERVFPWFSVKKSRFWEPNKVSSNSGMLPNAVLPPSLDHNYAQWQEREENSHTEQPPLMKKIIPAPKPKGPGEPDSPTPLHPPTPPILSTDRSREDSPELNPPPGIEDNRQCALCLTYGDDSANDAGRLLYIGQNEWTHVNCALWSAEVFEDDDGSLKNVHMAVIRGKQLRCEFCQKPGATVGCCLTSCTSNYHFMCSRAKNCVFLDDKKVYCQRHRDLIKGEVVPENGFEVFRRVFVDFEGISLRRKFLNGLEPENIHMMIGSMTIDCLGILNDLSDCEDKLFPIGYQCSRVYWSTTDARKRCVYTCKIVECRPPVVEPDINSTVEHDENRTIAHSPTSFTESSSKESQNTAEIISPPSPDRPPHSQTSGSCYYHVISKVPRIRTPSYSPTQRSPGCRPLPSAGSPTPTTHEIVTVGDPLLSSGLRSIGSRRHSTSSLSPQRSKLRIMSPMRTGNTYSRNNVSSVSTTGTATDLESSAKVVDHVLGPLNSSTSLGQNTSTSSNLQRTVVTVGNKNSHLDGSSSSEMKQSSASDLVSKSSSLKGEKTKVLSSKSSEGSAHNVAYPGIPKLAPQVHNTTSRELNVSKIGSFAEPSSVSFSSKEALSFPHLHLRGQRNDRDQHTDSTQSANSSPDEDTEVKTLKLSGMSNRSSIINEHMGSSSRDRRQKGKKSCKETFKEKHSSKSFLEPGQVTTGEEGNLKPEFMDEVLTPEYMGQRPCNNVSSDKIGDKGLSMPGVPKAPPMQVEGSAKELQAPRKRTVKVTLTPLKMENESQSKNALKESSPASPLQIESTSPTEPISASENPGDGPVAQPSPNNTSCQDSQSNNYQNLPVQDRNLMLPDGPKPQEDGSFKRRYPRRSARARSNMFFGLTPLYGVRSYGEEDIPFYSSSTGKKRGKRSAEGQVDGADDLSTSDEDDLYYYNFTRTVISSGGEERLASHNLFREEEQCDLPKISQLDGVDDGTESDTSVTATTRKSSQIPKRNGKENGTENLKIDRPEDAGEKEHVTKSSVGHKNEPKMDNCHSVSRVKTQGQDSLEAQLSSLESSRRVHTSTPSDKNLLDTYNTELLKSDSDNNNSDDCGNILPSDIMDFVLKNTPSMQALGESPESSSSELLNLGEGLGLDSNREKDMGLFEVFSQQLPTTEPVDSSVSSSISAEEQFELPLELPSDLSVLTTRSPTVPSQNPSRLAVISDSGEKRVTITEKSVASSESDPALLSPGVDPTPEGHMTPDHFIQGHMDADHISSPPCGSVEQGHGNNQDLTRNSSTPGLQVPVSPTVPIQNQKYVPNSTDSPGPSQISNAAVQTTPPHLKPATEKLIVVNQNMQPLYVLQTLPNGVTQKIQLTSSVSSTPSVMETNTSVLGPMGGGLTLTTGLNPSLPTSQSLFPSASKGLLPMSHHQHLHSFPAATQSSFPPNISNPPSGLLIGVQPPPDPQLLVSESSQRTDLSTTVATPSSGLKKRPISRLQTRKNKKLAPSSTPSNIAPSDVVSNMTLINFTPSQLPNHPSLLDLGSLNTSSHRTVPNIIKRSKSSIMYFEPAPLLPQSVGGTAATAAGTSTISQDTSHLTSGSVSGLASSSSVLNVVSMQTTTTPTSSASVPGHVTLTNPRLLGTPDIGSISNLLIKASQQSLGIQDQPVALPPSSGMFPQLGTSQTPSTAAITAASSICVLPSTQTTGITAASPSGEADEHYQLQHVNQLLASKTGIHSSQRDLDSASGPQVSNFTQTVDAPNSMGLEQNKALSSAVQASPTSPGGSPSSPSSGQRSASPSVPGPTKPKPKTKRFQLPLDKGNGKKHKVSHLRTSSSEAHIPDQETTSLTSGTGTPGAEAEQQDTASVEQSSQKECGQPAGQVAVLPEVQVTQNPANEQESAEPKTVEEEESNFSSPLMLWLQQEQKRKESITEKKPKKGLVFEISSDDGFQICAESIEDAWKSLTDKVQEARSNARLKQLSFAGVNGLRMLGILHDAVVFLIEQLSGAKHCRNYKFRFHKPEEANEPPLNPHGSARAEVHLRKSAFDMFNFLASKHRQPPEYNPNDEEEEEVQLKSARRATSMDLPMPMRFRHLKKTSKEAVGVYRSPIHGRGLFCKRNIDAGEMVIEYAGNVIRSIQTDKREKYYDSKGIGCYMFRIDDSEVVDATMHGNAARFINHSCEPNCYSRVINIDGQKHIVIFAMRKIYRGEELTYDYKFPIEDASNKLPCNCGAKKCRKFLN
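Steps: dispense CXXC domain solution (7 uM) → pin compounds or unlabeled HOX-A9 DNA control → 5 min ambient → add FLSN-HOX-A9 solution (50 nM) → spin → 30 min ambient → fluorescence polarization. Tris pH 7.5/NaCl/DTT/BSA buffer.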
Menin-MLL FL inh – qHTS Assay for Inhibitors Targeting the Menin-MLL Interaction in MLL Related Leukemias: Competition With Fluorescein Labeled MLL-derived Peptide; Fluorescence polarization, fluorescein-MLL peptide displacement from menin; FP activity change, % at 61.4 µM; 290,000 tested, under 10 active; active means well fitted curve in the direction sought with a large enough effect in the polarisation, not every such curve was filed as active; inconclusive means small, poorly fitted or top-dose-only effect, or effect the other way, or a change in a side signal; inactive means no such curve, though single readings can be large or run the other way; the % refers to the polarisation; further: % of control where 0% means no effect
p53 reactivation – qHTS assay for re-activators of p53 using a Luc reporter; actives 0.063% (n = 320,000); H1299 p53-A138V BP100-luciferase reporter, luminescence, 24 h; Potency, µM (top dose mostly 92.2 µM), without a hit: at the top dose activity change, positive = activation, usual class: activators; active means well fitted activation curve with a large enough effect; inconclusive means small, poorly fitted or top-dose-only effect; inactive means no such curve, though single readings can be large or run the other way; further: potency means the concentration at half of the fitted maximal effect; % of control where 0% means no effect; nearly all actives have a fitted effect of over 45% in size
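H1299 (p53-null), stable ts p53-A138V + BP100-Luc; 1000 cells/well, Opti-MEM/10% FBS; cpd 4 pt, 1:5; 24 h, 37 deg C, 5% CO2; detection reagent 10 min RT; luminescence.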
ClpP mod – qHTS Assay for Activators of ClpP | Potency, µM (titrated, usually from 57.5 µM), inactives show at the top dose activity change, negative = active | purified B. subtilis ClpP, FRET peptide cleavage, 20 min | AID 651965, 2013 | actives 1.9% (n = 340,000); active means well fitted falling curve with a large enough effect; inconclusive means small, poorly fitted or top-dose-only effect; inactive means no such curve, though single readings can be large or run the other way; further: potency means the concentration at half of the fitted maximal effect; the source files actives as falling curves though it sought activators and does not explain the sign; nearly all actives have a fitted effect of over 65% in size
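Purified B. subtilis ClpP, 10 microg/mL final in Tris/HCl pH8 with KCl, BSA, glycerol and Tween-20, cleaved an Abz/nitrotyrosine-quenched decapeptide. Fluorescence (ex 320, em 430) was read at 0 and 20 min at room temperature. Delta was normalized to 5.8 microM ADEP and DMSO/no-enzyme controls.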
Menin MLL FP TR – qHTS Assay for Inhibitors Targeting the Menin-MLL Interaction in MLL Related Leukemias: Competition With Texas Red Labeled MLL-derived Mutant Peptide; O00255; Menin + Texas Red MLL mutant peptide, fluorescence polarization; Potency, µM (titrated, usually from 61.6 µM), inactives show at the top dose FP activity change, negative = inhibition, actives largely listed as inhibitors; actives 0.23% (n = 270,000); AID 1768, 2009; active means well fitted inhibition curve with a large enough effect in the polarisation, with a control signal flat, not every such curve was filed as active; inconclusive means small, poorly fitted or top-dose-only effect, or effect the other way, or a change in a side signal; inactive means no such curve, though single readings can be large or run the other way; the % refers to the polarisation; further: potency means the concentration at half of the fitted maximal effect; % of control where 0% means no effect
Starred values were filed as active, the others as inactive; ? = inconclusive; · = not tested or not shown; [ ] = remark or other dose. This is one part of a sample in which hits are shown more often than they occur.

SMILES | CXXC DNA block | Menin-MLL FL inh | p53 reactivation | ClpP mod | Menin MLL FP TR
O=C(NN=C1CCCC1)c1[nH]c2ccc(Br)cc2c1-c1ccccc1 | 0% | 6 | 18% | · | ·
COc1ccc(NS(=O)(=O)c2cccc(C(=O)NNC(=O)c3ccc(Br)o3)c2)cc1 | · | · | -1% | · | ·
CC#CCN1c2ccccc2[C@]23C[C@@H](C(=O)OC)N(S(=O)(=O)c4ccc(C#N)cc4)C2=NC(C(=O)OC)=C(C(=O)OC)[C@H]13 | · | -8[11.7 µM] | · | · | -3%[11.7 µM]
COc1ccc(-c2nc(-c3cccs3)c(-c3cccs3)[nH]2)cc1O | ? | 2 | 0% | 25µM* | ?
COc1cccc(CNC(=O)c2ccc(NC(=O)N3CC(C)Sc4ccccc43)cc2)c1 (stereo not given) | · | · | · | -4% | ·
N=c1c(C(=O)NC2CCCC2)cc2c(=O)n3ccccc3nc2n1C1CCCC1 | 2% | 5 | -1% | 3.2µM* | -20%
C/C(=C\C(=S)Nc1ccccc1)Nc1cccc2ccccc12 | -3% | 7 | 7% | ? | ?
N#Cc1cc(C(=O)c2cc(Br)ccc2O)cn(Cc2ccccc2)c1=O | 3% | ? | -3% | · | -29%
CC1=CC(c2ccc(Cl)cc2)n2nc(N3C(=O)CCC3=O)nc2N1 (stereo not given) | 6% | 0 | -2% | 10µM* | -22%
Fc1cccc(-c2cc3nc(-c4ccccc4)cc(N4CCC5(CC4)OCCO5)n3n2)c1 | -11% | -1 | -3% | ? | -8%
CNc1ncnc2sc(-c3ccccc3)cc12 | -5% | -2 | 6% | 14µM* | ?
CC[C@]1(O)C[C@H]2CN(CCc3c([nH]c4ccccc34)[C@@](C(=O)OC)(c3cc4c(cc3OC)N(C=O)[C@H]3[C@@](O)(C(=O)OC)[C@H](OC(C)=O)[C@]5(CC)C=CCN6CC[C@]43[C@@H]65)C2)C1 | 11% | -1 | · | -1% | -5%
Cc1ccccc1NC(=O)Cn1c(=O)n(CCC(=O)NCc2ccc3c(c2)OCO3)c(=O)c2sccc21 | · | · | · | -1% | ·
O=C(COc1ccccc1C(=O)Nc1ccccc1)Nc1cccc([N+](=O)[O-])c1 | · | · | · | -4% | ·
CCCCc1nc2c(c3c1C[C@H](C)OC3)CN(C(=O)c1cc(I)ccc1F)CC2 | · | -2[11.7 µM] | · | · | -15%[11.7 µM]
CCOC(=O)c1cc(-c2ccc(OC(F)F)cc2)nc2c1c(=O)[nH]c(=O)n2C | -6% | 4 | -10% | 3.5µM* | -8%
Cc1nn(C)c(C)c1-c1c(C#N)c(N)nc2c1CCCCCC2 | -2% | 1 | 5% | 1.3µM* | -12%
CCC(C)(C)n1nnnc1C(C(C)C)N(Cc1ccco1)Cc1cc2cc3c(cc2[nH]c1=O)OCO3 (stereo not given) | 1% | ? | 4% | 32µM* | -11%
Cc1ccc(-n2nc(CO)c(C(=O)NCCCc3ccccc3)n2)cc1 | · | · | · | 22µM* | ·
CCOc1cc(-c2nnc(-c3ccco3)o2)cc(OCC)c1OCC | -4% | 5 | -12% | 22µM* | -2%
CCOCCCNC(=O)CN1C(=O)c2c(c3ccccc3n2C)C1c1ccc(OC)cc1 (stereo not given) | · | · | · | 32µM* | ·
COc1cc(/C=C2\SC(N3CCC(C)CC3)=NC2=O)ccc1O | 66% | ? | 10% | 14µM* | -19%
c1cc(CNc2ccc(N3CCOCC3)cc2)ccn1 | 0% | 3 | 0% | 32µM* | -14%
COc1cc2nc(N3CCCN(C)CC3)nc(NC3CCOCC3)c2cc1OC | · | · | · | 4% | ·
CCN(CC)CCNc1ccnc2cc(Cl)ccc12 | -3% | 2 | -12% | 32µM* | -13%
SMILES | CXXC DNA block | Menin-MLL FL inh | p53 reactivation | ClpP mod | Menin MLL FP TR
O=C(Cc1ccc(Cl)cc1)Nc1ccc(-c2nnc(-c3ccco3)o2)cc1 | 1% | 0 | -7% | 32µM* | 30%
COc1ccc(-c2ncccc2O)cc1 | -17% | 7 | 14% | 25µM* | -1%
CC(=O)NCCc1nc2ccccc2n1Cc1cccc(C)c1 | -4% | 2 | -2% | · | ·
Cc1cccc(N=C2NN=C(c3c(C)[nH]c4ccccc34)CS2)c1 | 18% | 3 | -2% | 18µM* | ?
COC(=O)c1ccc(COc2ccc3ccc(=O)oc3c2)o1 | 15% | 5 | 9% | 3% | -25%
C=CCN1c2ccccc2[C@]23C[C@@H](C(=O)OC)N(S(=O)(=O)c4ccc(C)cc4)C2=NC(C(=O)OC)=C(C(=O)OC)[C@H]13 | · | 1[11.7 µM] | · | · | -15%[11.7 µM]
O=C(O)c1ccc(CSc2nnc(-c3ccc(Cl)cc3)o2)cc1 | -9% | 0 | 12% | 0% | 18%
COc1ccccc1-c1cc(C(F)(F)F)n2ncc(S(=O)(=O)c3ccccc3)c2n1 | 17% | 1 | 2% | 28µM* | ?
CCOC(=O)Nc1nnc(-c2ccc(OC)cc2)s1 | 1% | 0 | 8% | 13µM* | -7%
Cc1ccc2c(CC(=O)N(C)c3c(N)n(Cc4ccccc4)c(=O)[nH]c3=O)coc2c1 | · | · | -2% | 25µM* | ·
O=C(CCN1C(=O)C2C3C=CC(C3)C2C1=O)NCc1cccnc1 (stereo not given) | 2% | 1 | -5% | 13µM* | 21%
CCn1c(CNC(=O)c2ccccc2Br)nnc1SCC(=O)Nc1nncs1 | ? | 1 | 2% | 14µM* | -22%
Cn1c(N)c(S(=O)(=O)c2ccc(Br)cc2)c2nc3ccccc3nc21 | -1% | 5 | -25% | 14µM* | 10%
O=c1oc2cc(OCc3c(F)c(F)c(F)c(F)c3F)ccc2cc1-c1ccccn1 | 0% | 4 | 3% | 16µM* | -2%
CN(C)c1ccc(C=O)c(Cl)c1 | · | · | · | -4% | ·
COCCNC(=O)CSc1nc(-c2ccc(F)cc2)[nH]c1-c1ccc(Cl)cc1 | · | · | · | -16% | ·
COc1ccc(NC(=O)COC(=O)/C=C/c2ccc(OC)c(S(=O)(=O)N3CCOCC3)c2)cc1 | -2% | 7 | 3% | -9% | -7%
CN1CCCc2ccccc21 | · | · | · | -6% | ·
CCC(C)NC(=O)/C(=C/c1ccco1)c1ccccc1 (stereo not given) | -3% | 15 | 4% | 25µM* | -28%
Cc1ccc(SCC(=O)NCC(C)C)cc1 | -5% | -2 | 13% | 2% | 1%
CCOC(=O)C1=C(C)NC2=C(C(=O)CCC2)C1c1cc(OC)ccc1OC (stereo not given) | -4% | 1 | -11% | -7% | -13%
Cc1ccc2[nH]c3c(c2c1)CCC3=O | -1% | -2 | 0% | 25µM* | 3%
Cc1cc(C)cc(OCCSc2nc3ccc(NC(=O)c4ccc5c(c4)OCO5)cc3s2)c1 | · | · | · | 4% | ·
CCOc1ccc2[nH]c(=O)c(CN(CCOC)C(=O)N3CCOCC3)cc2c1 | -1% | 0 | -6% | 28µM* | -15%
Nc1c(C(=O)NCc2ccccc2)sc2nc(N3CCOCC3)c3c(c12)CCCC3 | -4% | 2 | -14% | 25µM* | 18%
CC(=O)Oc1ccc(C(=O)Nc2ccc3c(c2)C(=O)N(CCC(=O)O)C3=O)cc1 | 23% | 0 | 6% | 28µM* | 6%
COc1ccc(CC(=O)Nc2cc3oc4ccccc4c3cc2OC)cc1 | 5% | -1 | ? | -20% | 17%
COc1cc(SC)ccc1C(=O)OCC(=O)NC(=O)NC(C)C | -17% | -1 | 0% | · | -18%
Cc1cccn2c(=O)c3cc(C(=O)NC4CCCC4)c(=N)n(C4CCCC4)c3nc12 | 14% | 1 | -9% | ? | -25%
O=C1OCc2cc(NC(=O)C3CCCO3)ccc21 (stereo not given) | -7% | 3 | 9% | -6% | 0%
